Screening data from PubChem BioAssay.
Shiga inhibitor – Shiga toxin inhibition; Vero cells, Shiga toxin protein synthesis inhibition reporter; inhibition, % at 38.7 µM; AID 2315; 9.2% of 290,000 active; in the data active = inhibition mostly above about 28%, no sharp cut-off; inactive = mostly below about 43%; note: 0% is about no effect
FMDV inh – foot and mouth disease virus antiviral activity. FMDV antiviral cell-based qHTS. Potency, µM (series often up to 57.9 µM), without a hit: at the top dose activity change, negative = inhibition, most hits filed as inhibitors. 1.2% of 410,000 active; calls by dose curve; tested in HEK293T cells; note: read-out not given here; potency is the fitted concentration of half-maximal effect; % is set by controls: 0 for no effect and ±100 for the full control effect; nearly all actives have a fitted effect of over 45% in size
CHX counter – counter-screen hit for Shiga toxin inhibitors, cycloheximide; cell reporter, cycloheximide protein synthesis inhibition counterscreen; max response, %; 12% of 300,000 active; in the data active = max response mostly above about 13%, no sharp cut-off; inactive = mostly below about 14%; note: read at 38.3 µM for the half of the compounds with a filed dose; 0% is about no effect
Sm TGR block – inhibitors of Schistosoma mansoni thioredoxin glutathione reductase; Q962Y6; purified TGR, DTNB reduction, TNB absorbance 405 nm; Potency, µM (top dose mostly 114 µM), without a hit: top-dose activity change, negative = inhibition, actives largely listed as inhibitors; 3% of 360,000 active; AID 485364; active = well fitted inhibition curve with a large enough effect; inconclusive = small, poorly fitted or top-dose-only effect; inactive = no such curve, though single readings can be large or run the other way; note: potency is the fitted concentration of half-maximal effect; % is set by controls: 0 for no effect and ±100 for the full control effect; nearly all actives have a fitted effect of over 60% in size
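First, TGR (20 nM dispensed) and NADPH were mixed with compound. Second, a 15 min room-temperature incubation followed. Third, further NADPH and then DTNB were added to start the reaction. Finally, TNB absorbance was monitored kinetically.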
* marks the source's active call; other numbers are inactive results. Most compounds without a hit are left out; they make up all but 12% or so of the library.

What do the screens show for `COc1cccc(NC(=O)C2CCCN(S(=O)(=O)c3ccc4[nH]c(=O)ccc4c3)C2)c1` (centres undefined)?
FMDV inh: -15%; Sm TGR block: 9%

How did O=C(COc1ccccc1)Nc1nc(-c2ccncc2)cs1 do in these assays?
Shiga inhibitor: -7; FMDV inh: 28µM*; CHX counter: 0; Sm TGR block: 5%

Results for Cc1ccccc1Nc1nnc(-c2ccc(C)c(S(=O)(=O)NCC3CCCO3)c2)c2ccccc12 (centres undefined) ?
FMDV inh: 20%; Sm TGR block: 1%

Results for c1ccc(N=P(c2nc3ccccc3o2)(N2CCOCC2)N2CCOCC2)cc1 ?
Shiga inhibitor: 33*; CHX counter: 23*; Sm TGR block: -1%

How did COc1ccc2nc(N/C(N)=N/C(=S)Nc3ccccc3)nc(C)c2c1 do in these assays?
Shiga inhibitor: 69*; FMDV inh: -20%; CHX counter: 24*; Sm TGR block: 27%

What do the screens show for `O=C1N(Cc2cccnc2)C[C@@H]2C[C@@H](c3ccc4nonc4c3)N3CCC[C@@]123`?
Shiga inhibitor: -2; FMDV inh: 11%; CHX counter: -5; Sm TGR block: 28µM*

Results for Oc1ccccc1C=NNc1nc2ccccc2s1 ?
FMDV inh: 13%

Results for COc1ccc2c(C)c(CC(=O)NCCc3ccccc3)c(=O)oc2c1OC ?
FMDV inh: -7%; Sm TGR block: 8%

What do the screens show for `Cc1cccc(-c2noc(CN(C(=O)c3ccc4c(c3)OCO4)C(C)C)n2)c1`?
Shiga inhibitor: -19; FMDV inh: inconclusive; CHX counter: -2; Sm TGR block: 3%

Results for Cc1ccc(C)c(OCC(=O)N/N=C/c2c(C)nn(-c3ccccc3)c2Cl)c1 ?
Shiga inhibitor: -29; CHX counter: -3; Sm TGR block: -9%

How did COc1ccc(CNc2ncnc3ccc(-c4ccccc4OC)cc23)c(OC)c1 do in these assays?
FMDV inh: -20%

Results for Cc1nn(-c2ccccc2)c(C)c1/C=N/NC(=O)CSc1nnc(SCc2ccc(Cl)cc2)s1 ?
Shiga inhibitor: 26; FMDV inh: inconclusive; CHX counter: 41*; Sm TGR block: -19%

What do the screens show for `O=C(NC(=S)Nc1ccc(N2CCCCC2)cc1)c1cccs1`?
Shiga inhibitor: 79*; FMDV inh: 11%; CHX counter: 52*; Sm TGR block: 40µM*

What do the screens show for `CCc1ccc(C2c3[nH]c4ccccc4c3CCN2C(=O)c2cc(C)nn2C)cc1` (centres undefined)?
Shiga inhibitor: -7; FMDV inh: -11%; CHX counter: -1; Sm TGR block: 0%

Results for CC(=O)Nc1ccc(NC(=O)C/C(C)=N/NC(=O)C(=O)Nc2ccc(C)c(Cl)c2)cc1 ?
Shiga inhibitor: 2; FMDV inh: 12%; CHX counter: 0; Sm TGR block: -24%

How did O=C(Cc1cccs1)Nc1ccc(Cl)cc1 do in these assays?
Shiga inhibitor: active; FMDV inh: 27%; CHX counter: 17*; Sm TGR block: 1%

How did CC(=O)NC(Cc1c[nH]c2ccccc12)C(=O)Nc1ccc2c(c1)OCO2 (centres undefined) do in these assays?
Shiga inhibitor: 38*; FMDV inh: 4%; CHX counter: 9; Sm TGR block: -8%

Results for O=C(NC1CCCCCC1)c1ccc(CN2CCOCC2)cc1 ?
Shiga inhibitor: 96*; FMDV inh: 34%; CHX counter: 41*; Sm TGR block: 8%

Results for COc1cccc(NC(=O)C2Cc3ccccc3CN2C(=O)c2ccco2)c1 (centres undefined) ?
Shiga inhibitor: 79*; FMDV inh: 25%; CHX counter: 54*; Sm TGR block: 35µM*

Results for O=C(NCCNC(=O)c1cccnc1)c1cccnc1 ?
FMDV inh: -13%

What do the screens show for `C/C(=N\NC(=S)Nc1ccccc1)c1c(O)n(C)c(=O)n(C)c1=O`?
Shiga inhibitor: active; FMDV inh: -8%; CHX counter: 42*; Sm TGR block: -1%

How did CN(C)c1ccc(/C=C/c2nnnn2-c2ccccc2)cc1 do in these assays?
Shiga inhibitor: 108*; FMDV inh: 15%; CHX counter: 61*; Sm TGR block: -3%

Results for O=C(NC(=S)Nc1ccccc1N1CCCCC1)c1cccs1 ?
Shiga inhibitor: -14; FMDV inh: inconclusive; CHX counter: 1; Sm TGR block: -13%

How did CN(Cc1cnn(C)c1)C(=O)CC1C(=O)NCCN1Cc1cccc(Oc2ccccc2)c1 (centres undefined) do in these assays?
Shiga inhibitor: -2; FMDV inh: 11%; CHX counter: 0; Sm TGR block: 40µM*

Results for Cc1ccc2nc(-c3ccc(NC(=O)c4ccc(S(C)(=O)=O)cc4)cc3)sc2c1 ?
FMDV inh: 25%; Sm TGR block: 12%

How did Cc1ccc(NC(=O)Nc2ccc3c(c2)OCO3)cc1F do in these assays?
Shiga inhibitor: 90*; FMDV inh: 62%; CHX counter: 73*; Sm TGR block: 0%

Results for O=C(Nc1ccc(O)cc1)c1cc2ccccc2c(=O)s1 ?
Shiga inhibitor: 113*; FMDV inh: 74%; CHX counter: 56*; Sm TGR block: -7%

What do the screens show for `CCOc1ccc(-c2cc3nc(C4CCN(C(=O)OC(C)(C)C)CC4)c(C(=O)O)cn3n2)cc1`?
Shiga inhibitor: -5; FMDV inh: inconclusive; CHX counter: 24*; Sm TGR block: -11%

What do the screens show for `Cc1cccc(OCC(=O)Nc2ccc(OCc3cc(=O)n4cc(C)ccc4n3)cc2)c1`?
FMDV inh: -28%; Sm TGR block: 4%

How did O=C(O)CN1C(=O)/C(=C\c2ccccc2OCc2ccc(Cl)cc2Cl)SC1=S do in these assays?
Shiga inhibitor: 38*; FMDV inh: 25µM*; CHX counter: 16*; Sm TGR block: -35%

Results for O=C(NCc1ccco1)c1ccc2c(c1)CCO2 ?
Shiga inhibitor: 17; FMDV inh: 23%; CHX counter: 18; Sm TGR block: inconclusive

How did NC(=O)CCCSc1nc2ccccc2[nH]1 do in these assays?
Shiga inhibitor: -17; FMDV inh: 1%; CHX counter: -1; Sm TGR block: -16%

How did O=c1oc2ccc(Cl)cc2nc1/C=C(\O)c1cccs1 do in these assays?
Shiga inhibitor: 56*; FMDV inh: 24%; CHX counter: 62*; Sm TGR block: inconclusive

What do the screens show for `Cn1c(COc2ccc(F)cc2)nc2ccccc21`?
Shiga inhibitor: 68*; FMDV inh: 24%; CHX counter: 43*; Sm TGR block: 0%

How did Cc1cccc(NC(=O)Cn2c(=O)n(CCCCCC(=O)NCc3ccc4c(c3)OCO4)c(=O)c3sccc32)c1 do in these assays?
FMDV inh: -4%; Sm TGR block: 45%

What do the screens show for `Cc1cc(C(=O)COC(=O)C2CCN(C(=O)c3ccc(Cl)cc3)CC2)c(C)n1CC1CCCO1` (centres undefined)?
Shiga inhibitor: 100*; FMDV inh: 0%; CHX counter: 66*; Sm TGR block: inconclusive

Results for O=C(Cn1c(C(=O)NCc2ccco2)cc2sccc21)c1ccccc1 ?
Shiga inhibitor: -3; FMDV inh: -19%; CHX counter: 24*; Sm TGR block: -28%

What do the screens show for `C[C@@H](CO)NC(=O)c1ccc2c3n(nc2c1)-c1ccc(Cl)cc1CO3`?
Shiga inhibitor: 55*; FMDV inh: 13%; CHX counter: 33*; Sm TGR block: -14%

Results for CC[n+]1c(/C=C/c2c[nH]c3ccccc23)ccc2cc(C)ccc21 ?
Shiga inhibitor: -5; FMDV inh: 13µM*; CHX counter: 0; Sm TGR block: -11%

Results for Cc1nc(-c2ccc(-c3ccon3)s2)no1 ?
Shiga inhibitor: 53*; FMDV inh: 39%; CHX counter: 21*; Sm TGR block: -6%

How did CCc1ccc(-n2nc3ccc(NC(=O)c4cc(Cl)c(OC)c(Cl)c4)cc3n2)cc1 do in these assays?
FMDV inh: -21%; Sm TGR block: 1%
